Measured values as given in PubChem BioAssay (NCATS).
Results filed as inconclusive are left out. Active and inactive are the calls of the source. Calls follow the shape of the dose curve; as a rule, active = well fitted curve in the direction sought with a large enough effect; inconclusive = small, poorly fitted or top-dose-only effect, or another doubt; inactive = no such curve, though single readings can be large; an effect the other way counts as inactive or inconclusive.

Key:
[1] = tested on: MKL-1; assay: qHTS assay to identify novel small-molecules to repurpose for Merkel cell carcinoma treatment (AID 1296009); conditions: MCC and control cell lines, CellTiter-Glo viability, 72 h; series mostly up to 46 µM; also: nearly all actives have a fitted effect of over 60% in size
Procedure, shortened: (§1)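 Dose-response viability screen; 72 hr exposure at 37 degree celsius; CellTiter-Glo added, 10 min room temperature, luminescence read; RLUs scaled between no-cell and DMSO wells.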

[2] = tested on: MKL-2; assay: as above; conditions: MCC and control cell lines, CellTiter-Glo viability, 72 h; series mostly up to 46 µM
Procedure, shortened: as §1

[3] = tested on: NIH3T3; assay: as above; conditions: MCC and control cell lines, CellTiter-Glo viability, 72 h; at 44.8 µM (top of the series) unless noted
Procedure, shortened: as §1

[4] = tested on: UISO; assay: as above; conditions: MCC and control cell lines, CellTiter-Glo viability, 72 h; series mostly up to 46 µM
Procedure, shortened: as §1

[5] = tested on: WaGa; assay: as above; conditions: MCC and control cell lines, CellTiter-Glo viability, 72 h; series mostly up to 46 µM
Procedure, shortened: as §1

[6] = tested on: C33A; assay: Primary qHTS to identify gynecologic anti-cancer compounds using libraries of approved drugs and bioactive compounds (AID 1345084); conditions: Gynecologic cancer cell panel viability, ATPlite luminescence, 48 h; series mostly up to 57.5 µM; also: nearly all actives have a fitted effect of over 55% in size
Procedure, shortened: (§2)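 Luminescence from the ATPlite ATP-monitoring reagent indicates viable cell number; lower signal means cytotoxicity. Cells received compound 16 h after seeding and were exposed for 48 h across five concentrations.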

[7] = tested on: CAOV3; assay: as above; conditions: Gynecologic cancer cell panel viability, ATPlite luminescence, 48 h; series mostly up to 57.5 µM
Procedure, shortened: as §2

[8] = tested on: CASKI; assay: as above; conditions: Gynecologic cancer cell panel viability, ATPlite luminescence, 48 h; series mostly up to 57.5 µM
Procedure, shortened: as §2

[9] = tested on: Es-2; assay: as above; conditions: Gynecologic cancer cell panel viability, ATPlite luminescence, 48 h; series mostly up to 57.5 µM
Procedure, shortened: as §2

[10] = tested on: HeLa; assay: as above; conditions: Gynecologic cancer cell panel viability, ATPlite luminescence, 48 h; series mostly up to 57.5 µM
Procedure, shortened: as §2

[11] = tested on: Hek293T; assay: as above; conditions: Gynecologic cancer cell panel viability, ATPlite luminescence, 48 h, control line for the selectivity index; series mostly up to 57.5 µM
Procedure, shortened: as §2

[12] = tested on: JEG-3; assay: as above; conditions: Gynecologic cancer cell panel viability, ATPlite luminescence, 48 h; series mostly up to 57.5 µM
Procedure, shortened: as §2

[13] = tested on: OV90; assay: as above; conditions: Gynecologic cancer cell panel viability, ATPlite luminescence, 48 h; series mostly up to 57.5 µM
Procedure, shortened: as §2

[14] = tested on: PA-1; assay: as above; conditions: Gynecologic cancer cell panel viability, ATPlite luminescence, 48 h; series mostly up to 57.5 µM
Procedure, shortened: as §2

[15] = tested on: SKOV3; assay: as above; conditions: Gynecologic cancer cell panel viability, ATPlite luminescence, 48 h; series mostly up to 57.5 µM
Procedure, shortened: as §2

[16] = tested on: Tov-21-G; assay: as above; conditions: Gynecologic cancer cell panel viability, ATPlite luminescence, 48 h; series mostly up to 57.5 µM
Procedure, shortened: as §2

[17] = tested on: Tov112D; assay: as above; conditions: Gynecologic cancer cell panel viability, ATPlite luminescence, 48 h; series mostly up to 57.5 µM
Procedure, shortened: as §2

[18] = Drug repurposing screens with cells derived from glioblastoma tumor samples (AID 1345199); conditions: GBM patient neurospheres viability, ATP luminescence, 48 h; also: nearly all actives have a fitted effect of over 40% in size
Procedure, shortened: (§3)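 Primary testing used CD133+ neurospheres from four GBM patients, seven concentrations, 48 h exposure and ATP-based viability; confirmation added three slower-growing patient lines.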

[19] = tested on: astro; assay: as above; conditions: viability, ATP luminescence, 48 h; series mostly up to 45.9 µM
Procedure, shortened: as §3

[20] = at 45.9 µM (top of the series), tumour line B
[21] = at 45.9 µM (top of the series), tumour line D
[22] = at 46.1 µM (top of the series), tumour line C
% is scaled to controls: 0 for no effect and ±100 for the full control effect.

CCOC(=O)C1=C(O)C(=O)N(Cc2ccccc2)C1
inactive: Potency [1] | Potency [2] | outcome [3] | Potency [4] | Potency [5]

CC1=C(C(=O)O)N2C(=O)[C@@H](NC(=O)[C@H](N)C3=CCC=CC3)[C@H]2SC1
inactive: Potency [1] | Potency [2] | outcome [3] | Potency [4] | Potency [5] | Potency [6] | Potency [7] | Potency [8] | Potency [9] | Potency [10] | Potency [11] | Potency [12] | Potency [13] | Potency [14] | Potency [15] | Potency [16] | Potency [17] | activity, negative = cell killing [18, 20] -8.4% | activity, negative = cell killing [18, 21] -14.2% | activity, negative = cell killing [18, 22] -3.66% | Potency [19]

c1cnc2cc3c(cc2n1)C1CNCC3C1
inactive: Potency [1] | Potency [2] | outcome [3] | Potency [4] | Potency [5] | Potency [6] | Potency [7] | Potency [8] | Potency [9] | Potency [10] | Potency [11] | Potency [12] | Potency [13] | Potency [14] | Potency [15] | Potency [16] | Potency [17] | activity, negative = cell killing ([18]; at 99.2 µM (top of the series), tumour line C) 7.09% | activity, negative = cell killing ([18]; at 108 µM (top of the series), tumour line A) -15.8% | activity, negative = cell killing ([18]; at 108 µM (top of the series), tumour line B) -8.07% | activity, negative = cell killing ([18]; at 108 µM (top of the series), tumour line D) -25.1% | Potency [19]

CC(=O)Nc1ccc(O)cc1
inactive: Potency [1] | Potency [2] | outcome [3] | Potency [4] | Potency [5] | Potency [6] | Potency [7] | Potency [8] | Potency [9] | Potency [10] | Potency [11] | Potency [12] | Potency [13] | Potency [14] | Potency [16] | Potency [17] | activity, negative = cell killing [18, 20] -10.5% | activity, negative = cell killing [18, 21] -3.31% | activity, negative = cell killing ([18]; at 46 µM (top of the series), tumour line A) -25.4% | activity, negative = cell killing [18, 22] -7.56% | Potency [19]

COc1cc(OC)c(C(=O)CCCN2CCCC2)c(OC)c1
inactive: Potency [1] | Potency [2] | outcome [3] | Potency [4] | Potency [5] | Potency [6] | Potency [7] | Potency [8] | Potency [9] | Potency [10] | Potency [11] | Potency [12] | Potency [13] | Potency [14] | Potency [15] | Potency [16] | Potency [17] | activity, negative = cell killing ([18]; at 20 µM (top of the series), tumour line C) 0.201% | activity, negative = cell killing ([18]; at 21.2 µM (top of the series), tumour line B) -11.8% | activity, negative = cell killing ([18]; at 21.2 µM (top of the series), tumour line D) -17.1% | activity, negative = cell killing ([18]; at 21.3 µM (top of the series), tumour line A) -24.2% | Potency [19]
